From the supplement of paper PMC10849652
The full data set covers some 8,800 targets. This sample favours those with a hit. About 0.5% of all pairs of compound and target were hits. Unmarked numbers belong to inactive results.

Key:
Test in all cases: log2 fold change, soluble protein after heating vs DMSO (PISA); higher = thermal stabilisation; K562 lysate, 10 uM; active = over 0.2 and 3.5 SD of the protein, either way, in both replicates (recomputed)
vemurafenib = compound: CCCS(=O)(=O)Nc1ccc(F)c(C(=O)c2c[nH]c3ncc(-c4ccc(Cl)cc4)cc23)c1F [vemurafenib]
Summary of the method: (§1)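 K562 pellets were dounce-homogenised in PBS pH 7.4 containing 1 mM MgCl2, and the crude extract, at 1 mg/mL protein, was exposed to 10 μM compound for 30 min. Aliquots were heated for 3 min across 48°C-58°C, pooled, brought to 0.5% NP-40 at 4°C and spun at 21,000xg for 90 min, with the supernatant taken as soluble protein. TMTpro 16plex LC-MS/MS with equalised channel sums quantified that protein. Values are log-two fold changes in thermal stability relative to solvent controls, taken from duplicates.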

[1] = compound: CCCS(=O)(=O)Nc1ccc(F)c(C(=O)c2c[nH]c3ncc(Cl)cc23)c1F
Summary of the method: as §1

barasertib = compound: CCN(CCCOc1ccc2c(Nc3cc(CC(=O)Nc4cccc(F)c4)[nH]n3)ncnc2c1)CCOP(=O)(O)O [barasertib]
Summary of the method: as §1

[2] = compound: CC[C@@H]1C(=O)N(C)c2cnc(Nc3ccc(C(=O)NC4CCN(C)CC4)cc3OC)nc2N1C1CCCC1
Summary of the method: as §1

volasertib = compound: CC[C@@H]1C(=O)N(C)c2cnc(Nc3ccc(C(=O)N[C@H]4CC[C@H](N5CCN(CC6CC6)CC5)CC4)cc3OC)nc2N1C(C)C [volasertib]
Summary of the method: as §1

[3] = compound: CCn1c(C(=O)N(C2CC2)C2CC2)cc2c3c(ncn3C)c(Nc3cc(C)n(C)n3)nc21
Summary of the method: as §1

[4] = compound: CCn1cc(-c2ccnc3[nH]c(-c4cccc(CN(C)C)c4)cc23)c(-c2ccc(NC(=O)N(C)C)cc2)n1
Summary of the method: as §1

[5] = compound: CN1CCC(CNc2ccc3ncc(-c4cccc(OC(F)(F)F)c4)n3n2)CC1
Summary of the method: as §1

saracatinib = compound: CN1CCN(CCOc2cc(OC3CCOCC3)c3c(Nc4c(Cl)ccc5c4OCO5)ncnc3c2)CC1 [saracatinib]
Summary of the method: as §1

sotrastaurin = compound: CN1CCN(c2nc(C3=C(c4c[nH]c5ccccc45)C(=O)NC3=O)c3ccccc3n2)CC1 [sotrastaurin]
Summary of the method: as §1

alvocidib = compound: CN1CC[C@H](c2c(O)cc(O)c3c(=O)cc(-c4ccccc4Cl)oc23)[C@H](O)C1 [alvocidib]
Summary of the method: as §1

Tubastatin A = compound: CN1CCc2c(c3ccccc3n2Cc2ccc(C(=O)NO)cc2)C1 [Tubastatin A]
Summary of the method: as §1

[6] = compound: CNC(=O)C1=CC=CC=C1NC2=NC(=NC=C2Cl)NC3=C(C=C(C=C3)N4CCOCC4)OC
Summary of the method: as §1

defactinib = compound: CNC(=O)c1ccc(Nc2ncc(C(F)(F)F)c(NCc3nccnc3N(C)S(C)(=O)=O)n2)cc1 [defactinib]
Summary of the method: as §1

[7] = compound: CNc1nc(-c2ccc3c(N)n[nH]c3c2)cc(N2C[C@@H](C(=O)NC3CCCCC3)CC[C@H]2C)n1
Summary of the method: as §1

encorafenib = compound: COC(=O)N[C@@H](C)CNc1nccc(-c2cn(C(C)C)nc2-c2cc(Cl)cc(NS(C)(=O)=O)c2F)n1 [encorafenib]
Summary of the method: as §1

[8] = compound: COC(=O)[C@H](CCSC)NC(=O)C1=C(C=C(C=C1)NC[C@H](CS)N)C2=CC=CC=C2
Summary of the method: as §1

alisertib = compound: COc1cc(Nc2ncc3c(n2)-c2ccc(Cl)cc2C(c2c(F)cccc2OC)=NC3)ccc1C(=O)O [alisertib]
Summary of the method: as §1

[9] = compound: COc1cc2nc(-c3cc(F)ccc3O)nc(N[C@@H]3CNC[C@H]3C(C)(C)O)c2cc1OC
Summary of the method: as §1

gefitinib = compound: COc1cc2ncnc(Nc3ccc(F)c(Cl)c3)c2cc1OCCCN1CCOCC1 [gefitinib]
Summary of the method: as §1

UniProt Q92615, sequence (Q92615 whole entry, looked up): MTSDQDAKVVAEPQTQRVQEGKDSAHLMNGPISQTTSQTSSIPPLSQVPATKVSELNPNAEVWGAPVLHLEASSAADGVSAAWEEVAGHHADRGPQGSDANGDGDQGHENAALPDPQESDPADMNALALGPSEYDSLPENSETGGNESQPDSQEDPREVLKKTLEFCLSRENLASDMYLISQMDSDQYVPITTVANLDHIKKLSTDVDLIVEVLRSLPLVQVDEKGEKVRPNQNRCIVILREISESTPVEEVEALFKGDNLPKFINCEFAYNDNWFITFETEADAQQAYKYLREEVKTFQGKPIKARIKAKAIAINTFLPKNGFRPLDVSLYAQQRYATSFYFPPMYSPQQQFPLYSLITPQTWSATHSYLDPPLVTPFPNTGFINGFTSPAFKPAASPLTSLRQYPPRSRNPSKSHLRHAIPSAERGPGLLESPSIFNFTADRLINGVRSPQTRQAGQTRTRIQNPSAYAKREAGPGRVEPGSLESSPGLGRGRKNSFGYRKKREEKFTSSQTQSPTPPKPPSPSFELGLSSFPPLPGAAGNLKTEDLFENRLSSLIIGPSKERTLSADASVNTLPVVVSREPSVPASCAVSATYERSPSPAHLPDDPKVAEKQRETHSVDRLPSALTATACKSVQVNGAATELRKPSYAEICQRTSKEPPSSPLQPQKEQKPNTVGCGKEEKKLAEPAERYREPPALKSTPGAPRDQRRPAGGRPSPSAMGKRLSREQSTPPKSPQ
UniProt Q14693, sequence (Q14693 whole entry, looked up): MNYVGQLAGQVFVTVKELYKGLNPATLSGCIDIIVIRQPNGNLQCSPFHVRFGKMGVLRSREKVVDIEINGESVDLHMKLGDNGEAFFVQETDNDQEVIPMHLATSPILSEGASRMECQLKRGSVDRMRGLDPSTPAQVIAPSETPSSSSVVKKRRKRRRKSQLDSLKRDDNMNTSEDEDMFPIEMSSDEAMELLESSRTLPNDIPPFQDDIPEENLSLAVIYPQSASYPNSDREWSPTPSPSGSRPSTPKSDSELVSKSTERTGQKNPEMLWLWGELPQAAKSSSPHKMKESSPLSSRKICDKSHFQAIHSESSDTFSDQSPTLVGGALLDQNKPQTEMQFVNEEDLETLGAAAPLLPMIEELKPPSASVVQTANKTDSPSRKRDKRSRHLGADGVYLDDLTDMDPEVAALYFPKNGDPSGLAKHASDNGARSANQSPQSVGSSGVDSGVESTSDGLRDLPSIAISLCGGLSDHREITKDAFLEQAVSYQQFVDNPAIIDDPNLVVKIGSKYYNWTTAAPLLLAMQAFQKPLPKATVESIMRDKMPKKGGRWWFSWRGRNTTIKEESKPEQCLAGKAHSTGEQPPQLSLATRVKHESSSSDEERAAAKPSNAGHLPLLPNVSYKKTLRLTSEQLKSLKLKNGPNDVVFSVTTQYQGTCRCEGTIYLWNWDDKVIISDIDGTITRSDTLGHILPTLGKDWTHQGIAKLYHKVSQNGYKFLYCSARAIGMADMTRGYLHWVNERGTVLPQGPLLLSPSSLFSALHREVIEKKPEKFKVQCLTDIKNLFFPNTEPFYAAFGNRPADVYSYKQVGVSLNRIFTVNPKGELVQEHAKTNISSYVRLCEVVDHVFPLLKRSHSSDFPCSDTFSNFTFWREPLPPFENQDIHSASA
UniProt O60244, sequence (O60244 whole entry, looked up): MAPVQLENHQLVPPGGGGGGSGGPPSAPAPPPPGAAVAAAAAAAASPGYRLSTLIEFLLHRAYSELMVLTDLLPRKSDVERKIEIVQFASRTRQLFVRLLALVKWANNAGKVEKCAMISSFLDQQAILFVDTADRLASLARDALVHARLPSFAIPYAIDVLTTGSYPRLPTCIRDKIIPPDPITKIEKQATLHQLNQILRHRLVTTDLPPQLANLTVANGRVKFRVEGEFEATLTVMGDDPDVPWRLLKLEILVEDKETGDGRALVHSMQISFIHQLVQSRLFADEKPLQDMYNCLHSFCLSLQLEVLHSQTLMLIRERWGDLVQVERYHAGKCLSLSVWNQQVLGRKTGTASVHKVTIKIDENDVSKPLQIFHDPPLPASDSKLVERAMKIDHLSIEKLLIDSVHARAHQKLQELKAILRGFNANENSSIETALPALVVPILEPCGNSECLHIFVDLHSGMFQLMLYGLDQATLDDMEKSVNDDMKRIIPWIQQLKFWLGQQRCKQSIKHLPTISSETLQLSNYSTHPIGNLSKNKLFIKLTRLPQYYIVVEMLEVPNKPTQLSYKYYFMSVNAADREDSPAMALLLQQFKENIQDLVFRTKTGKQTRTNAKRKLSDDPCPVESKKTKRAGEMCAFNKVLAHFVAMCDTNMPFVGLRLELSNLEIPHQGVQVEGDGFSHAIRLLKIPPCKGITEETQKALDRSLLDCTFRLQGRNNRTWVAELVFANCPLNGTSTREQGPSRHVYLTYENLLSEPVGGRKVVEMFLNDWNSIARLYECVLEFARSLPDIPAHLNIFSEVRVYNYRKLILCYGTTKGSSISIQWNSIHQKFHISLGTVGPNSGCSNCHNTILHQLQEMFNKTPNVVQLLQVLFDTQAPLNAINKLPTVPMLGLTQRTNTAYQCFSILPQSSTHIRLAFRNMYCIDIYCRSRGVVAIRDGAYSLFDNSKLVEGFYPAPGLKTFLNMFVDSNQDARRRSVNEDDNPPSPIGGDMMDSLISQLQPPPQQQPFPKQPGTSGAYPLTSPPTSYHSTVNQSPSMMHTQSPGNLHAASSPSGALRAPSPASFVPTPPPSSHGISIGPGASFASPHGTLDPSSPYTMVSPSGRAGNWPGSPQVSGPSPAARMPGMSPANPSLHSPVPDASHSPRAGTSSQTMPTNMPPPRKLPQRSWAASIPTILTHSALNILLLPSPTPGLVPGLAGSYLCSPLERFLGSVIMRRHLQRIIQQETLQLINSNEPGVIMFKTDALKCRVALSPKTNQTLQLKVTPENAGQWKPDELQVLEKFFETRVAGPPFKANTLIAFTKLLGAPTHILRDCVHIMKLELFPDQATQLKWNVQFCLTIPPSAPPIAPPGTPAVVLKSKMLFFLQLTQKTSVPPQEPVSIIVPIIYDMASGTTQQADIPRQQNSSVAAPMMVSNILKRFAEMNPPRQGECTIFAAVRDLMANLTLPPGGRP
UniProt Q14807, sequence (Q14807 whole entry, looked up): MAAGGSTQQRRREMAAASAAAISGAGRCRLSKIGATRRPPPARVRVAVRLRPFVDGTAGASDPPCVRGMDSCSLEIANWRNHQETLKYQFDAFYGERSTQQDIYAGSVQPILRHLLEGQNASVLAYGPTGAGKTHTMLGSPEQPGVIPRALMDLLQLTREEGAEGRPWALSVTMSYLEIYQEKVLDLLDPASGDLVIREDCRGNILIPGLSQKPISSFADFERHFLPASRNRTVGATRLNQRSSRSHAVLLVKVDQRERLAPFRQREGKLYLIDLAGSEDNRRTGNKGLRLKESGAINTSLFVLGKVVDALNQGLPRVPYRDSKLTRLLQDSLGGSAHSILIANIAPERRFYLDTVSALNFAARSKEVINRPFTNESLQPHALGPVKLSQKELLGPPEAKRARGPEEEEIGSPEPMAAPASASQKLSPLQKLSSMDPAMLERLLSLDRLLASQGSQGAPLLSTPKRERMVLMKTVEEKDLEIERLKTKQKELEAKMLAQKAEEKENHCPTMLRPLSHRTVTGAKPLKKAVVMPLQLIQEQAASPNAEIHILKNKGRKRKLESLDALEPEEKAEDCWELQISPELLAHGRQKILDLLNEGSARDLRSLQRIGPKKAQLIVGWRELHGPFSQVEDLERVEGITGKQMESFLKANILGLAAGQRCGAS
UniProt P34949, sequence (P34949 whole entry, looked up): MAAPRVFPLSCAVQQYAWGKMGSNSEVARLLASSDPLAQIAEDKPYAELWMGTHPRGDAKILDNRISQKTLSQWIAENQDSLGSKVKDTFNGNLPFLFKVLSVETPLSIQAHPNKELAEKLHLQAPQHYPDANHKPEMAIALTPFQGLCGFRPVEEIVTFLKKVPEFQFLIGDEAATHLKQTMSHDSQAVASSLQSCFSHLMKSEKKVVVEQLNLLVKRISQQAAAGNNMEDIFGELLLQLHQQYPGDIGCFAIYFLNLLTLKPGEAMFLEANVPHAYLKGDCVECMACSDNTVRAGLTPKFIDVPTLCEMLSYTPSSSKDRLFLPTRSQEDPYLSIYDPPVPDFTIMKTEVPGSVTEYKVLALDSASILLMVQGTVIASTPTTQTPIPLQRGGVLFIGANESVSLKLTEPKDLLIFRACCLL
UniProt Q8NE86, sequence (Q8NE86 whole entry, looked up): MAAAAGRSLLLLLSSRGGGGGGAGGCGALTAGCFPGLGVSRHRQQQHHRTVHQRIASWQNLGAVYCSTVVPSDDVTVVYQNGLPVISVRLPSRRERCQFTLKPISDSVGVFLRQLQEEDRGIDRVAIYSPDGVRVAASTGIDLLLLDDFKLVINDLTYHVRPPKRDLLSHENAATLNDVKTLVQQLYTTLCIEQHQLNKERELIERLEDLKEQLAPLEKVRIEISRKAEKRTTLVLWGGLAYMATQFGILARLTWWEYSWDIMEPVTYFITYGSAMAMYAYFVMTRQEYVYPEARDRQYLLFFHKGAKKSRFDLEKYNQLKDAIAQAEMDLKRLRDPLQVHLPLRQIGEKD
UniProt Q7Z3D4, sequence (Q7Z3D4 whole entry, looked up): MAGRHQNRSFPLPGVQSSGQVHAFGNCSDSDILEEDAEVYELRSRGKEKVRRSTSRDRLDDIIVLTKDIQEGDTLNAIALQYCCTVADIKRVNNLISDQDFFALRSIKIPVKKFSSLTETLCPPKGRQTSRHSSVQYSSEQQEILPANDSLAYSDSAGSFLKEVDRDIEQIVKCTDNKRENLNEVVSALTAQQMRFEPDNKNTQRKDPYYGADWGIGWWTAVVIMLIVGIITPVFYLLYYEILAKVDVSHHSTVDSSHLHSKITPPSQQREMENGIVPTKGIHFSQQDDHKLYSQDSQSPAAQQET

| Target | log2 fold change (vemurafenib) | log2 fold change [1] | log2 fold change (barasertib) | log2 fold change [2] | log2 fold change (volasertib) | log2 fold change [3] | log2 fold change [4] | log2 fold change [5] | log2 fold change (saracatinib) | log2 fold change (sotrastaurin) | log2 fold change (alvocidib) | log2 fold change (Tubastatin A) | log2 fold change [6] | log2 fold change (defactinib) | log2 fold change [7] | log2 fold change (encorafenib) | log2 fold change [8] | log2 fold change (alisertib) | log2 fold change [9] | log2 fold change (gefitinib) |
| --- | --- | --- | --- | --- | --- | --- | --- | --- | --- | --- | --- | --- | --- | --- | --- | --- | --- | --- | --- | --- |
| KIF4A (UniProt O95239) | 0.005 | 0.035 | -0.02 | -0.021 | -0.055 | 0.003 | 0.013 | -0.07 | 0.007 | -0.003 | 0.006 | -0.145 | 0.022 | 0.006 | 0.005 | -0.014 | 0.154 | -0.041 | -0.035 | -0.018 |
| LARP4B (UniProt Q92615) | -0.014 | 0.011 | -0.033 | -0.029 | -0.042 | 0.08 | -0.116 | 0.038 | 0.011 | -0.019 | 0.001 | -0.118 | 0.005 | 0.023 | -0.027 | 0.024 | 0.015 | 0.025 | -0.013 | -0.006 |
| MPI (UniProt P34949) | 0.013 | 0.007 | 0.008 | 0.014 | -0.02 | -0.011 | 0.149 | -0.067 | -0.028 | 0.025 | 0.051 | 0.024 | -0.02 | -0.007 | 0.035 | -0.01 | 0.477 (active) | 0.018 | 0.01 | -0.014 |
| KLC4 isoform 3 (UniProt Q9NSK0) | -0.038 | 0.02 | -0.008 | 0.038 | -0.029 | 0.052 | 0.011 | -0.018 | -0.012 | 0.003 | -0.01 | -0.091 | -0.008 | 0.014 | -0.084 | 0.014 | 0.007 | 0.014 | 0.014 | -0.028 |
| LETM1 (UniProt O95202) | 0.029 | 0.005 | -0.015 | -0.012 | 0.01 | -0.015 | 0.08 | -0.287 (active) | -0.002 | -0.014 | -0.046 | -0.033 | 0.018 | -0.007 | -0.027 | -0.001 | -0.018 | -0.022 | -0.166 | -0.04 |
| MINK1 (UniProt Q8N4C8) | -0.096 | -0.107 | -0.017 | -0.012 | 0.022 | 0.076 | -0.033 | -0.09 | 0.007 | 0.079 | -0.049 | -0.137 | 0.055 | 0.025 | 0.109 | -0.133 | 0.022 | 0.051 | -0.003 | – |
| LZTS1 (UniProt Q9Y250) | -0.047 | -0.034 | 0.218 | 0.042 | 0.074 | -0.53 | 0.493 | -0.132 | 0 | -0.116 | 0.054 | 0.326 | -0.037 | -0.101 | 0.709 | -0.071 | 0.001 | -0.022 | 0.129 | -0.08 |
| LRRC40 (UniProt Q9H9A6) | 0.004 | 0.015 | 0.034 | -0.024 | -0.011 | 0.018 | 0.052 | -0.052 | 0 | 0.021 | -0.009 | -0.089 | 0.019 | 0.013 | -0.012 | 0.021 | -0.038 | 0.031 | -0.008 | 0.001 |
| LPIN1 isoform 7 (UniProt Q14693) | -0.057 | 0.065 | 0.1 | -0.057 | -0.002 | -0.003 | -0.052 | -0.05 | 0.024 | 0.028 | -0.054 | -0.05 | -0.006 | 0.003 | -0.1 | 0.089 | -0.064 | -0.028 | 0.007 | -0.04 |
| MARK2 (UniProt E9PC69) | 0.015 | -0.005 | 0.027 | 0 | 0.028 | -0.015 | -0.013 | -0.22 | 0.021 | -0.026 | -0.032 | -0.049 | -0.187 | -0.087 | 0.056 | 0.181 | 0.211 | 0.021 | 0.01 | -0.03 |
| METTL2A (UniProt Q96IZ6) | 0.073 | 0.058 | 0.023 | -0.046 | -0.015 | -0.011 | 0.06 | -0.113 | -0.004 | 0.011 | 0.023 | -0.079 | 0.058 | 0.019 | -0.028 | -0.007 | 0.055 | -0.057 | 0.029 | 0.04 |
| LYSMD3 (UniProt Q7Z3D4) | 0.025 | -0.05 | -0.003 | 0.074 | 0.056 | -0.013 | -0.094 | 0.235 | 0.056 | 0.002 | -0.001 | 0.127 | -0.045 | -0.062 | 0.092 | 0.031 | -0.124 | 0.001 | 0.112 | 0.254 |
| MCU (UniProt Q8NE86) | 0.011 | 0.017 | 0.077 | -0.085 | -0.033 | -0.049 | -0.062 | -0.099 | 0.04 | 0.017 | 0.011 | 0.045 | 0.026 | 0.037 | -0.067 | 0.016 | -0.035 | 0.01 | -0.063 | -0.091 |
| MED14 (UniProt O60244) | -0.078 | 0.003 | 0.015 | -0.084 | -0.023 | 0.008 | -0.008 | 0.009 | -0.001 | 0.008 | -0.017 | -0.068 | 0.051 | -0.008 | 0.015 | 0.012 | 0.003 | -0.028 | -0.018 | 0.001 |
| KIF22 (UniProt Q14807) | -0.043 | -0.049 | 0.009 | 0.088 | 0.075 | -0.189 | -0.157 | 0.308 | 0.036 | -0.084 | -0.121 | 0.099 | -0.059 | 0.175 | 0.137 | 0.012 | -0.017 | 0.011 | 0.171 | -0.013 |
| LRCH3 (UniProt Q96II8) | -0.009 | -0.01 | 0.03 | -0.051 | -0.058 | -0.022 | 0.022 | -0.031 | 0.004 | -0.047 | 0 | -0.238 | -0.003 | -0.002 | 0.069 | 0.021 | 0.045 | 0.021 | -0.012 | -0.075 |
